Reference: the supplement of paper PMC10849652
About 7,900 targets were measured; listed, in parts, are those with a hit and a random draw of the rest. About 0.6% of all pairs of compound and target were hits. A number with no mark means an inactive call.

Legend:
Assay in all cases: log2 fold change, soluble protein after heating vs DMSO (PISA); higher = thermal stabilisation; K562 cells, 10 uM, 30 min; active = over 0.2 and 3.5 SD of the protein, either way, in both replicates (recomputed)
IRAK-1-4 Inhibitor I = compound: C1COCCN1CCN2C3=CC=CC=C3N=C2NC(=O)C4=CC(=CC=C4)[N+](=O)[O-] [IRAK-1-4 Inhibitor I]
In short: (§1)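 Thermal stability values are relative to control samples and come from duplicates. They are expressed as log2 fold changes. For measurement, K562 cells (2×10^6 cells/mL) received 10 μM compound for 30 min, and aliquots were heated for 3 min over 48°C-58°C, pooled, and extracted at 4°C in PBS with 0.5% NP-40. Soluble protein, the supernatant after 21,000xg for 90 min, was quantified by TMTpro 16plex LC-MS/MS with equalised channel sums.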

ibrutinib = compound: C=CC(=O)N1CCC[C@@H](n2nc(-c3ccc(Oc4ccccc4)cc3)c3c(N)ncnc32)C1 [ibrutinib]
In short: as §1

[1] = compound: CC(=O)c1cnc2ccc(-c3cc(Cl)c(O)c(Cl)c3)nc2c1N[C@H]1CC[C@H](CN(C)C)CC1
In short: as §1

ralimetinib = compound: CC(C)(C)Cn1c(N)nc2ccc(-c3[nH]c(C(C)(C)C)nc3-c3ccc(F)cc3)nc21 [ralimetinib]
In short: as §1

[2] = compound: CC(C)(O)CC(=O)NCCn1ccc2ncnc(Nc3ccc(Oc4cccc(C(F)(F)F)c4)c(Cl)c3)c21
In short: as §1

[3] = compound: CC(C)C1=C2N=C(C=C(N2N=C1)NCC3=CC=CC=C3)NCCCCCCN
In short: as §1

[4] = compound: CC(C)C[C@@H](C=O)NC(=O)[C@H](CC(C)C)NC(=O)[C@H](CC(C)C)NC(=O)OCc1ccccc1
In short: as §1

pinometostat = compound: CC(C)N(C[C@H]1O[C@@H](n2cnc3c(N)ncnc32)[C@H](O)[C@@H]1O)[C@H]1C[C@@H](CCc2nc3cc(C(C)(C)C)ccc3[nH]2)C1 [pinometostat]
In short: as §1

[5] = compound: CC1=C(C(CC(=O)N1)C2=CC=C(C=C2)C(F)(F)F)C(=O)NC3=C(C=C4C(=C3)C=NN4)F
In short: as §1

[6] = compound: CC1=C(C2=C(C=C1)C(=O)C3=CC=CC=C3N2CCCN)C
In short: as §1

[7] = compound: CC1=C(C=C(C=C1)NC(=O)C2=CC(=CC=C2)C(C)(C)C#N)NC3=CC4=C(C=C3)N=CN(C4=O)C
In short: as §1

[8] = compound: CC1=C(C=C(C=C1)NC(=O)C2=CC(=CC=C2)N(C)C)NC(=O)C3=CC=C(C=C3)O
In short: as §1

[9] = compound: CC1=CC=C(C=C1)SC2=C3C=C(SC3=CN=C2)C(=O)N
In short: as §1

[10] = compound: CC1=NC(=CC=C1)C2=C(N=C(N2)C(C)(C)C)C3=CC4=NC=CN=C4C=C3
In short: as §1

Nexturastat A = compound: CCCCN(Cc1ccc(C(=O)NO)cc1)C(=O)Nc1ccccc1 [Nexturastat A]
In short: as §1

vemurafenib = compound: CCCS(=O)(=O)Nc1ccc(F)c(C(=O)c2c[nH]c3ncc(-c4ccc(Cl)cc4)cc23)c1F [vemurafenib]
In short: as §1

[11] = compound: CCCS(=O)(=O)Nc1ccc(F)c(C(=O)c2c[nH]c3ncc(Cl)cc23)c1F
In short: as §1

[12] = compound: CCCc1cc(C)[nH]c(=O)c1CNC(=O)c1cc(-c2ccnc(N3CCN(C)CC3)c2)cc2c1cnn2C(C)C
In short: as §1

givinostat = compound: CCN(CC)Cc1ccc2cc(COC(=O)Nc3ccc(C(=O)NO)cc3)ccc2c1 [givinostat]
In short: as §1

barasertib = compound: CCN(CCCOc1ccc2c(Nc3cc(CC(=O)Nc4cccc(F)c4)[nH]n3)ncnc2c1)CCOP(=O)(O)O [barasertib]
In short: as §1

Sequence of UniProt O14730 (O14730 whole entry, looked up): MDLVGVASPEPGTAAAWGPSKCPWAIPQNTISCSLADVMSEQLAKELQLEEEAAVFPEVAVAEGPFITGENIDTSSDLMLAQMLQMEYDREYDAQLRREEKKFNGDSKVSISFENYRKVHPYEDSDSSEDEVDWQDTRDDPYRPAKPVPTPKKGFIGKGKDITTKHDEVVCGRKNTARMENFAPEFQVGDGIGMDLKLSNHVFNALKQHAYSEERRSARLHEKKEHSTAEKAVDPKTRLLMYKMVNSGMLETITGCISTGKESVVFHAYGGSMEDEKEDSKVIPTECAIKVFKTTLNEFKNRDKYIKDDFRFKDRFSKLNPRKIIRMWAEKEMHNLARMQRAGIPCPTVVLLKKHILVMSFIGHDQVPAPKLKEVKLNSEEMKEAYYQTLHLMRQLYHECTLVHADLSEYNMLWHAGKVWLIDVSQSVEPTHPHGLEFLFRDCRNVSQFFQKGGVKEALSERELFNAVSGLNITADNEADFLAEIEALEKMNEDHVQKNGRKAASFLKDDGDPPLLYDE
Sequence of UniProt O00584 (O00584 whole entry, looked up): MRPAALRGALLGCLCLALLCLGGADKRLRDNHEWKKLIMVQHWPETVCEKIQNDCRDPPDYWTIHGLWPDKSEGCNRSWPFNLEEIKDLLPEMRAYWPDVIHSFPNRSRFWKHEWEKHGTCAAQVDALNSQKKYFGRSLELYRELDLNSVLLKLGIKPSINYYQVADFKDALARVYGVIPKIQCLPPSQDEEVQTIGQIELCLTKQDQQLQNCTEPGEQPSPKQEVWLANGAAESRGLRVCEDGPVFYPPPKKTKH
Sequence of UniProt Q15349 (Q15349 whole entry, looked up): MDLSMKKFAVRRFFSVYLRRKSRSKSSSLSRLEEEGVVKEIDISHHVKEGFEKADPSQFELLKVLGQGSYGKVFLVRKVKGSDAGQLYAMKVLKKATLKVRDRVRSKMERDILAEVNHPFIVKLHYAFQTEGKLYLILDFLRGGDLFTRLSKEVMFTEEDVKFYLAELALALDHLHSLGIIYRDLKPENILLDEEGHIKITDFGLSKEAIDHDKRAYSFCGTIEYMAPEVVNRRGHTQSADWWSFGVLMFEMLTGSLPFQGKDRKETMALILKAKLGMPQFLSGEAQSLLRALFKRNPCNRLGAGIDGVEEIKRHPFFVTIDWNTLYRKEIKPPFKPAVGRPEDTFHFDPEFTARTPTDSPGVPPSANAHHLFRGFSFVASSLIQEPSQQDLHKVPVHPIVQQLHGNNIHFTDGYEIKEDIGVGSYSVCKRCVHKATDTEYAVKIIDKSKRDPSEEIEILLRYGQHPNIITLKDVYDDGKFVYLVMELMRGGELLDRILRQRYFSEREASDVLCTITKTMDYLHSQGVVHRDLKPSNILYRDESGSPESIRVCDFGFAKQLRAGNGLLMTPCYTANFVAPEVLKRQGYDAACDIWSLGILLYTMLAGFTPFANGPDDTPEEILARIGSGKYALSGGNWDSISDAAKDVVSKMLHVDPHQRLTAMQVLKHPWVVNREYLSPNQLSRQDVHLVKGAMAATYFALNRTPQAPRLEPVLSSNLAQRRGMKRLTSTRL
Sequence of UniProt Q86TU7 (Q86TU7 whole entry, looked up): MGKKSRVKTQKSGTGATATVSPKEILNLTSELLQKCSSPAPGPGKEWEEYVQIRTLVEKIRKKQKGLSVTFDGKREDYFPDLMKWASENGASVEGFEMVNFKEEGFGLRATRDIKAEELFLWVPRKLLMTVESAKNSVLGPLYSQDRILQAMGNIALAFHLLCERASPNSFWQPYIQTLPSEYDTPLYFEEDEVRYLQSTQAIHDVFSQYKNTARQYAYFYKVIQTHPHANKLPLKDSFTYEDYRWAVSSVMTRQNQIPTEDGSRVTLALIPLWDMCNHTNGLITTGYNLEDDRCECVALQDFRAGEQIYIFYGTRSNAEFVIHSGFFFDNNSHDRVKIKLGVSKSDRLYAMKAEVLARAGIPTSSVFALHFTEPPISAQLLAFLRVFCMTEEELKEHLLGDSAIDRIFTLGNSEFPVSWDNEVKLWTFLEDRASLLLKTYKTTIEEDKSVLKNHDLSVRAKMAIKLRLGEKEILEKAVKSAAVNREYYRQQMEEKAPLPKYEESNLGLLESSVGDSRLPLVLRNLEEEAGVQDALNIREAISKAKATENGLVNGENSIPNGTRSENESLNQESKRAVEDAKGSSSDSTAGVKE
Sequence of UniProt Q15758 (Q15758 whole entry, looked up): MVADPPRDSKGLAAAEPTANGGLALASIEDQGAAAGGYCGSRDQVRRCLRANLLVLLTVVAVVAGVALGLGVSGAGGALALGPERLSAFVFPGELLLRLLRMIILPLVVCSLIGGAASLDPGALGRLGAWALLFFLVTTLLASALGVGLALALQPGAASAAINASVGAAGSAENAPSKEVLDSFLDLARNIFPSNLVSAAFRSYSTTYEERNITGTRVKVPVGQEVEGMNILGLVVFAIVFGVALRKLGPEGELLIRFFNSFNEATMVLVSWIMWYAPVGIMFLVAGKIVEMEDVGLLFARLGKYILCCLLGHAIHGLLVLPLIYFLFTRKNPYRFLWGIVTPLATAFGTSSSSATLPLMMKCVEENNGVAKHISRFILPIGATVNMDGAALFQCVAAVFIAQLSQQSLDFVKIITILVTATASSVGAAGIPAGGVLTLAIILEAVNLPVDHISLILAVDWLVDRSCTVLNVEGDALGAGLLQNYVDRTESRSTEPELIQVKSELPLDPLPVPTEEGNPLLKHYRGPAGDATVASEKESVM
Sequence of UniProt Q8N0T1 (Q8N0T1 whole entry, looked up): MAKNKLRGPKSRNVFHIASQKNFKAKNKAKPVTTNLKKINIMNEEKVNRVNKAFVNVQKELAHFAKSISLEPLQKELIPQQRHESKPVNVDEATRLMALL
Sequence of UniProt Q92930 (Q92930 whole entry, looked up): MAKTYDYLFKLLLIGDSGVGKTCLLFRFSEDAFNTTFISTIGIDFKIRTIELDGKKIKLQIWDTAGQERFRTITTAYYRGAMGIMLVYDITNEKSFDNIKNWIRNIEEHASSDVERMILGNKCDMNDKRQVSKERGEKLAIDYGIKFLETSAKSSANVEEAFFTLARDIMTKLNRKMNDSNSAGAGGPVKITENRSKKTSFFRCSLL

Row | Target | log2 fold change (IRAK-1-4 Inhibitor I) | log2 fold change (ibrutinib) | log2 fold change [1] | log2 fold change (ralimetinib) | log2 fold change [2] | log2 fold change [3] | log2 fold change [4] | log2 fold change (pinometostat) | log2 fold change [5] | log2 fold change [6] | log2 fold change [7] | log2 fold change [8] | log2 fold change [9] | log2 fold change [10] | log2 fold change (Nexturastat A) | log2 fold change (vemurafenib) | log2 fold change [11] | log2 fold change [12] | log2 fold change (givinostat) | log2 fold change (barasertib)
1 | RPS6KA2 isoform 2 (UniProt Q15349) | 0.001 | -0.066 | -0.178 | -0.492 (active) | -0.082 | -0.082 | 0.07 | 0.01 | 0.016 | 0.006 | -0.087 | -0.229 | 0.159 | 0.011 | 0.009 | 0.037 | 0.026 | 0.023 | -0.148 | 0.064
2 | SLC1A5 (UniProt Q15758) | 0.035 | 0.028 | 0.013 | 0.046 | -0.002 | 0.23 | -0.052 | -0.034 | -0.012 | -0.014 | 0.007 | 0.002 | 0.019 | -0.01 | -0.053 | -0.006 | 0.012 | -0.01 | -0.022 | -0.04
3 | RBIS (UniProt Q8N0T1) | -0.038 | 0.019 | -0.109 | -0.021 | 0.083 | -0.001 | 0.281 (active) | 0.044 | 0.066 | -0.478 (active) | -0.099 | -0.011 | -0.055 | 0.023 | -0.012 | -0.002 | -0.063 | -0.074 | -0.02 | -0.009
4 | RIOK3 (UniProt O14730) | 0.087 | 0.002 | 0.024 | -0.009 | -0.083 | -0.009 | 0.021 | -0.011 | 0.019 | -0.231 (active) | 0.026 | 0.021 | 0.009 | 0.014 | -0.094 | -0.012 | -0.012 | 0.011 | -0.003 | -0.003
5 | RPS9 (UniProt P46781) | -0.1 | -0.025 | 0.108 | 0.125 | 0.047 | -0.025 | 0 | 0.206 | 0.005 | -0.585 (active) | 0.039 | 0 | -0.073 | -0.016 | 0.104 | -0.107 | -0.066 | 0.087 | 0.038 | -0.114
6 | RAB8B (UniProt Q92930) | 0.028 | -0.009 | 0 | -0.001 | -0.047 | -0.002 | 0.046 | -0.091 | 0.019 | 0.004 | 0.055 | 0.013 | 0.073 | 0.081 | -0.082 | 0.192 | 0.018 | 0.109 | -0.014 | -0.016
7 | SETD3 (UniProt Q86TU7) | -0.007 | 0.011 | -0.018 | -0.041 | -0.013 | 0.027 | -0.022 | 0.002 | -0.03 | 0.05 | -0.008 | 0.029 | -0.01 | 0.046 | -0.024 | 0.035 | -0.01 | 0.034 | -0.037 | 0.026
8 | RNASET2 (UniProt O00584) | 0.028 | 0.042 | 0 | -0.082 | 0.029 | -0.206 | -0.004 | -0.014 | 0.045 | -0.061 | 0.007 | 0.026 | 0.033 | 0.027 | -0.079 | -0.019 | 0.004 | 0.001 | -0.006 | -0.013
